Test results published in ChEMBL document CHEMBL3988442, “University of Dundee, Small-Polar-MMV Screening Library” (2021).
Screen size: about 48,000 compounds; about 13,000 (27%) showed an effect of 50% or more. Some of the results follow.

test system: Wolbachia pipientis; assay: Anti-Wolbachia Cell-Based Screen; type: functional; set-up: scale not given: in the data most compounds retested in dose-response had high values; conditions: 5 µM

SMILES | Percent Effect
COc1ccc(CNCc2c(C)nc3sc(C)cn23)c(OC)c1OC | 49.47%
c1cnn(CC2CN(CCc3ccncc3)CCO2)c1 (stereo unspecified) | 0.6004%
COc1ccccc1C(=O)Nc1ccc([C@@H](O)[C@H]2COCC(=O)N2)cc1 | -5.781%
CSC1=Nc2c(cnn2-c2ccc(Cl)cc2)C2=NCCCN12 | 101%
COCCN1CCN(CCCS(C)(=O)=O)CC1C (stereo unspecified) | 0.5325%
CC(C(=O)NCC1(c2cccc(Br)c2)CCC1)S(C)(=O)=O (stereo unspecified) | -10.98%
Cc1ncccc1Oc1nccnc1C1CCN(C(C)C)CC1 | -4.012%
Cc1nc(C)n(C2CCCN(C(=O)c3cn4c(C)cccc4n3)C2)n1 (stereo unspecified) | 8.927%
CC(CNC(=O)c1c[nH]nn1)Oc1ccc(Cl)cc1 (stereo unspecified) | 99.95%
Cn1cc(CN2CCC(CCC(=O)NC3CC3)CC2)cn1 | -12.61%
CC(C)N(C)C(=O)C1=NOC2(CCN(C(=O)c3cccn3C)C2)C1 (stereo unspecified) | 84.53%
Cc1cc(C2CCCN2Cc2ccn(C)c(=O)c2)no1 (stereo unspecified) | -4.327%
Cc1ccc(Cl)cc1C(=O)N1CCC2(CC1)c1ccccc1[C@@H](N)[C@@H]2O | -15.25%
Cc1nn(C)cc1-c1ccnc(N(C)Cc2ccc(F)cc2)n1 | 21.27%
CN1CCN(CCCOc2ccccc2CN2C[C@H]3CC[C@H]2C3)CC1 | -24.99%
CC(C)CS(=O)(=O)CC(=O)NC(C)(C)c1cccc(F)c1 | 8.066%
CN(C)c1nc(N)nc(CN2CCCC2c2cccs2)n1 (stereo unspecified) | 99.23%
Cc1ccc(NC(=O)C2CCc3ccccc3N2)cc1 (stereo unspecified) | -1.128%
CS(=O)(=O)N1C[C@H](C(=O)Nc2cccnc2)[C@@H]2CCO[C@@H]2C1.O=C(O)C(F)(F)F | -6.028%
CN(CCc1ccccn1)c1cnn(C)c(=O)c1Br | 101.4%
CNC(=O)c1cccc(CC2COCCN(Cc3ccsc3)C2)n1 (stereo unspecified) | 152.2%
Cn1cnnc1C1CCN(C(=O)CCCOc2ccccc2F)CC1 | -1.592%
CC(NC(=O)c1cccc(CN2CCN(C)CC2)c1)c1ccccn1 (stereo unspecified) | -0.367%
CCCn1nc2c(cc1=O)CN(Cc1c(C)noc1C)CC2 | -3.39%
CCC1CN(C(=O)c2cccnc2O)CCC(=O)N1Cc1ccccc1 (stereo unspecified) | -1.189%
COc1ccc(NC(=O)C(C)(C)C)cc1OCc1cccnc1 | -1.901%

SMILES | Percent Effect
COc1cc(-c2cc(N)ncn2)cc(OC)c1OC | 113.5%
CC(C)NC(=O)C1CN(C(=O)Nc2ccccc2)CC12CCOCC2 (stereo unspecified) | 0.6544%
CC(=O)N1CCC(c2nc3ccc(-c4cccc(F)c4)cn3n2)CC1 | 114.3%
CC(C)CN1CCCC1c1ccc(C(=O)Nc2cc[nH]n2)s1 (stereo unspecified) | 6.388%
Cc1ccc(C(=O)O)cc1S(=O)(=O)Nc1nn(-c2ccccc2)cc1C | -18.22%
COc1ccc(N(c2ccc(OC)cc2)c2ccc(C(=O)O)s2)cc1 | 99.84%
CC(C)N(C)C(=O)C1=NOC2(CCN(C(=O)c3ccccn3)C2)C1 (stereo unspecified) | 12.65%
COc1cccc(C)c1C(=O)N1C[C@@H](CN(C)C)[C@@H](CO)C1 | -2.46%
C[C@@H]1CN(c2cc(N3CCC(O)CC3)ncn2)C[C@@]1(O)C1CCC1 | 2.327%
O=C1CC2(CCN(S(=O)(=O)C3CC3)C2)CN1c1cncnc1 (stereo unspecified) | 7.231%
N#Cc1cccn(CCOc2ccc(Cl)cc2)c1=O | 1.787%
CCC(NC(N)=O)c1ccccc1OCC(=O)N1CCCC1 (stereo unspecified) | -5.34%
COc1cccc2c1OCC(C(=O)N1CCC(N3CCOC3=O)CC1)C2 (stereo unspecified) | -3.402%
Cc1nc[nH]c1C(=O)N1CCC2(CC1)CN(CCN(C)C)C(=O)O2 | 0.5324%
CC(=O)N1CCC(c2ccnc(Nc3cncnc3)n2)CC1 | 88.64%
CN(Cc1nc2ccccc2c(=O)[nH]1)C[C@@H]1CCCN2CCCC[C@H]12 | -19.12%
CC(=O)NCC1CCN(C(=O)NCc2ccc3c(c2)OCCO3)CC1 | -6.191%
CN(C)c1nc(N)nc(CN2CCCC2c2ccsc2)n1 (stereo unspecified) | 99.77%
Cl.Cl.Cl.c1cnc(NCc2cncc3c2CCN(Cc2cccnc2)C3)nc1 | 11.16%
O=C(c1ccc2c(c1)COC2)N1CCN(CC2CC2)CC1 | -6.158%
O=C(c1cnc(-c2cccs2)s1)N1CCCC(n2cccn2)C1 (stereo unspecified) | 0.5894%
O=S(=O)(CCN1CCOC(Cn2cncn2)C1)c1ccccc1 (stereo unspecified) | -0.6358%
CC(C)c1nnc(CN2CCN(C(C)c3nc(C4CC4)no3)CC2)o1 (stereo unspecified) | 138.5%
COCCN1CCOCC12CCN(c1ccc(C#N)cc1)CC2.O=C(O)C(F)(F)F | 1.624%
CCNC(=O)[C@@H]1C[C@H](NC(=O)c2cc(=O)[nH]c3ccc(C)cc23)CN1C | 116.2%
COCC(=O)Nc1ccc(-c2noc([C@@H]3CCCN3CC(C)C)n2)cn1 | 49.09%

SMILES | Percent Effect
CC(C)S(=O)(=O)NC(=O)c1cc(-c2cccc(Cl)c2)no1 | -50.72%
Cc1nc(NCc2nnc(C)n2C)c2c(CC(C)C)csc2n1 | 119.2%
Cc1ccn(-c2ccccc2NCc2ncc[nH]2)n1 | -9.69%
O=C(NCCO)Nc1c(F)cc(F)cc1-c1ccccc1 | 122.6%
CN(Cc1nnc2ccccn12)C(=O)CC1CCCCC1 | -9.634%
Cc1cc(CN(CCO)c2ccc(Br)cc2)on1 | -2.085%
O=C(O)C(F)(F)F.O=C1NC(c2ccccc2)=N[C@@]12CC[C@@H]1CN(CC3CC3)C[C@@H]12 | 1.711%
CCc1nnsc1C(=O)NCc1c(C)nn(CCOC)c1C | 22.53%
CCN(C)c1ncnc2c1CCN(Cc1ccc(OC)cc1)CC2.O=C(O)C(F)(F)F.O=C(O)C(F)(F)F | -7.101%
COC[C@@]12CC[C@@H](N3CCOCC3)C[C@H]1CCN(c1cnccn1)C2 | 11.4%
O=C(O)C(F)(F)F.O=C(c1cscn1)N1CCC2(CCN(Cc3nccs3)CC2)C1 | 11.65%
CC(C)[C@H]1CN(C2Cc3ccccc3C2)C[C@@H]1NS(=O)(=O)N(C)C | -3.523%
CC(=O)N1CCCCC1c1nc(C)cc(-c2ccccc2C(=O)O)n1 (stereo unspecified) | 100.6%
COCC(=O)N1CCCC1c1nc(C)c2c(n1)N(CC(C)C)C(=O)CC2 (stereo unspecified) | 117%
CC(C)Oc1cccc(C(=O)C2CCCN(C(=O)c3cncs3)C2)c1 (stereo unspecified) | 11.61%
O=C(CCc1ccccc1)Nc1ncccc1OC(F)F | -7.341%
CCCSCC(=O)N1C[C@@H]2CC[C@H](C1)N(Cc1ccccn1)C2=O | 6.181%
CC1CN(CC(=O)Nc2nncs2)CCN1Cc1nccn1C (stereo unspecified) | -11.48%
COCc1cnc2n1CCN(S(=O)(=O)N(C)C)C2C (stereo unspecified) | 6.284%
CCNS(=O)(=O)c1ccc(C)c(C(=O)N(C)Cc2ccco2)c1 | -0.5279%
CCN(Cc1ccncc1)C1CCCN(Cc2ccc(F)cc2Cl)C1 (stereo unspecified) | -7.648%
CC1COCCN1Cc1nc(-c2ccsc2)no1 (stereo unspecified) | 130%
O=C(NC1CC1)c1ccnc(N2CCOC(c3ccc(Cl)cc3)C2)c1 (stereo unspecified) | -21.25%
COC(=O)c1cccn1C1CCN(C(=O)c2ccc(C)cc2O)CC1 | 105.5%
COc1cccc(CN2CCC(c3nccn3C(C)C)CC2)c1 | 7.494%
Cc1cccc(C(C)NCC2CCS(=O)(=O)CC2)c1 (stereo unspecified) | -4.903%

SMILES | Percent Effect
CCOCC1CN(c2ccc(C)nn2)Cc2cnn(CC)c21.O=C(O)C(F)(F)F.O=C(O)C(F)(F)F (stereo unspecified) | 109.7%
Cc1cc(C2CCCN(C(=O)c3cccnc3)C2)ccn1 (stereo unspecified) | 84.57%
CCNc1ncc(C(=O)N2CCc3c(nc(C)nc3N(C)C)C2)cn1 | 95.13%
O=C(Cc1cccs1)N1CC(c2nc(-c3cnccn3)no2)C1 | 16.37%
CC(C)CN1C(=O)C2(CCCC2)NC12CCSCC2 | -2.921%
CCNC(=O)N1CCC2(C1)c1ccccc1S(=O)(=O)N2CCC(C)C (stereo unspecified) | -10.03%
CCn1nc2c(cc1=O)CN(Cc1nc(-c3ccsc3)no1)CC2 | -2.212%
Cc1cnn(CC2CCCN2C(=O)Cc2c(C)noc2Cl)c1 (stereo unspecified) | 116%
Cc1cccc(C)c1OCC(=O)Nc1cccn(C)c1=O | -11.46%
CC(C)N1CC(C(=O)NCCc2csc(-c3ccncc3)n2)CC1=O (stereo unspecified) | 2.271%
O=C(O)C(F)(F)F.O=C(O)C(F)(F)F.O=C(O)C(F)(F)F.c1ccc(Cn2cc3c(n2)C(CNCc2ccco2)OCC3)nc1 (stereo unspecified) | -0.4855%
CSC(C)C(=O)NCCCc1cc(N)n(-c2ccccc2)n1 (stereo unspecified) | 6.591%
c1csc(N2CCCN(Cc3nc(C4CC4)no3)CC2)n1 | -5.415%
Cc1ccc(C(CNCc2cnn(C(C)C)c2)N2CCOCC2)s1 (stereo unspecified) | 14.4%
NC(=O)CC1CCN(c2cncc(OCc3ccccc3)n2)CC1 | 92.73%
Cc1cc(C(=O)N2CCc3nnc(N)cc3C2)c(C)n1-c1cccnc1 | -7.22%
Cc1cccc(N2CCC3(CCCN3Cc3c(C)nn(C)c3C)CC2)n1 | 12.41%
Cc1nonc1NC(=O)c1ccc(F)c(COCC2CC2)c1 | -55.79%
N#Cc1ccc(CNC(=O)C2=NN(c3ccccc3)C(=O)CN2)cc1 | -19.54%
Cc1ccc(N2CCCc3sc(C(=O)NCCO)nc32)nn1 | -4.347%
CC(=O)N1CCC(N2CCOC[C@H]2c2nc(-c3ccc(Cl)s3)c[nH]2)CC1 | -14.52%
COc1ccccc1CNC(C)c1ccc2[nH]c(=O)[nH]c2c1 (stereo unspecified) | 98.3%
O=C(c1cc(F)cc(F)c1)N1CCC(O)(C(F)(F)F)CC1 | 87.26%
